Many of the other results were omitted from the sample, so hits are more common in it than they were.
Artemis endo inh = blocks endonuclease activity of human Artemis | Q96SD1 | recombinant Artemis, quenched FAM hairpin cleavage fluorescence | inhibition, % at 10 µM | hit rate 0.78% among 30,000 | AID 686954;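 active means at 10 µM dose, at least 30% inhibition, measured as corrected fluorescence normalized to stimulator and neutral control wells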
Target sequence (Q96SD1 whole entry, looked up): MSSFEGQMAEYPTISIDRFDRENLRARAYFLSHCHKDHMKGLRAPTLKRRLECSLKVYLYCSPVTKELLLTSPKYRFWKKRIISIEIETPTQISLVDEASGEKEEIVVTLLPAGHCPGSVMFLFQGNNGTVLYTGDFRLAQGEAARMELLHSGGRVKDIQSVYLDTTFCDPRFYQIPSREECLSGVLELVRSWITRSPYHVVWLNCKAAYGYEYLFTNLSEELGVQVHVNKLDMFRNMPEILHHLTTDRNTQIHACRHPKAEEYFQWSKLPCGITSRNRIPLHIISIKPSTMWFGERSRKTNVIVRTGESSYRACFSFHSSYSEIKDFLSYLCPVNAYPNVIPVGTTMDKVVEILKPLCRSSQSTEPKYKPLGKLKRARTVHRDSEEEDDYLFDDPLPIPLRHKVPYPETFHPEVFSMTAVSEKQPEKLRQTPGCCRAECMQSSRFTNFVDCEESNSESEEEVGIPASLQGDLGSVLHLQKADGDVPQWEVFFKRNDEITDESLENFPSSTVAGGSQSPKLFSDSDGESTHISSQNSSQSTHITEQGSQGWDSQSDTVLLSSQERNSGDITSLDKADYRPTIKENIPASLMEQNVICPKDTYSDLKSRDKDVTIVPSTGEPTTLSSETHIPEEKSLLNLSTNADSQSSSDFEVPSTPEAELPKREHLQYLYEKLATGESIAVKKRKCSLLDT
* marks the source's active call; other numbers are inactive results.

SMILES	Artemis endo inh
Cc1ccc(/C=N\Nc2nc3ccc(Cl)cc3[nH]2)o1	-4.4
O=c1[nH][nH]c(C(F)(F)F)c1C=NCc1cccc(Cl)c1	3.0
CSc1nc2ccc(NS(=O)(=O)c3ccc4c(c3)OCCO4)cc2s1	33.7*
COc1ccc(C(=O)N2c3ccccc3C(=O)OC2c2ccc3c(c2)OCO3)cc1 (centres undefined)	-7.6
[O-][n+]1onc2c3cc(-c4ccccc4)nnc3ccc21	4.2
O=C(NNC(=O)c1cc(-c2ccc(Cl)cc2Cl)nc2ccccc12)Nc1ccccc1	5.8
C=CCSc1nnc(-c2ccccc2N=Cc2c(C)[nH]n(-c3ccccc3)c2=O)c(=O)[nH]1	-2.5
CNS(=O)(=O)c1cc(OCC(N)=O)c(C)cc1Cl	3.6
CC(C)Nc1nc(SCC(=O)Nc2ccccc2)nc(N2CCOCC2)n1	-4.7
CCN1CCN(C(=O)CN2C(=O)c3cccc4cccc2c34)CC1	-10.1
COc1ccc(Br)cc1/C=N/NC(=O)c1nc(-c2ccccc2)n2c1CCCCC2	30.0*
COC(=O)c1cc(COc2ccc3c(c2)oc(=O)c2ccccc23)c(C)o1	10.2
C#CCSc1nnc(-c2cc3c(C(F)(F)F)nn(C)c3s2)n1C	20.3
COCCOC(=O)C1=C(C)N(Cc2ccccc2)C(=O)NC1c1ccc(OC)cc1 (centres undefined)	-0.9
Cc1cc(C)c2c(n1)sc1c(=O)n(Cc3ccccc3Cl)nnc12	8.8
C/C(CC(=O)Nc1ccccn1)=N\NC(=O)C(=O)Nc1cccc(C)c1	1.1
Cc1nn(Cc2c(Cl)cccc2Cl)c(C)c1NC(=O)c1cnn2c(C(F)F)cc(-c3ccccc3)nc12	25.0
Clc1ccc(-c2cn3cccnc3n2)cc1	-4.0
CCOC(=O)c1c(C)[nH]c(C)c1C(=O)COC(=O)c1ccc(Cl)c(S(N)(=O)=O)c1	-3.6
O=C(NNc1c2ccccc2nc2ccccc12)c1ccc(O)cc1O	38.1*
O=C(NCCCNC(=O)c1ccco1)c1ccco1	7.2
Cc1c(-c2nc(N)nc(Nc3ccccc3)n2)oc2ccccc12	52.1*
CC(=O)N(CCCCN1C(=O)c2ccccc2C1=O)c1ccc(C)cc1	5.1
O=C(N/N=C\c1ccc(-c2ccccc2[N+](=O)[O-])o1)C1COc2cc3ccccc3cc2O1 (centres undefined)	35.9*
C/C(=N\O)c1ccccc1C(=O)O	46.1*
SMILES	Artemis endo inh
CCN1/C(=C/c2ccc3ccccc3[n+]2CC)C=Cc2ccccc21	37.8*
CCn1cc(C(=O)NCc2ccc3c(c2)OCO3)c(=O)c2cc(F)c(N3CCN(C(=O)c4ccco4)CC3)cc21	17.2
O=C(COC(=O)c1ccc(Br)o1)NCc1ccco1	-0.6
Cc1sc(NC(=O)C2CCCCC2C(=O)O)c(C(N)=O)c1-c1ccc(C(C)C)cc1 (centres undefined)	27.2
Cc1nc2nc[nH]n2c(=O)c1NC(=O)c1c(-c2ccccc2Cl)noc1C	2.4
S=c1[nH]nc(-c2ccccc2)o1	2.1
Cc1nn(Cc2ccccc2)c2c1C(c1cccc(Cl)c1)C(C#N)=C(N)O2 (centres undefined)	1.4
COc1ccccc1-c1nnc(NC(=O)c2ccc(S(=O)(=O)N(C)C)cc2)o1	7.5
O=C(Cc1ccccc1)NC(Nc1cccc2ccccc12)C(Cl)(Cl)Cl (centres undefined)	-0.5
O=S(=O)(Nc1ccc(F)cc1)c1ccc(NC(=S)Nc2ccccc2)cc1	1.8
Cc1ccc(S(=O)(=O)N/N=C/c2c(C)nn(-c3ccccc3)c2C)cc1	6.7
CCn1c(=O)c(C(=O)Nc2nc3ccccc3[nH]2)c(O)c2ccccc21	50.0*
O=C(NCc1ccco1)c1ccc2snnc2c1	-0.3
CC(=O)N(/N=C1\Sc2ccccc2C1=O)c1ccccc1	31.3*
CN1/C(=N\O)c2cccc3cccc1c23	37.9*
COc1cc(-c2[nH]nc3c2C(c2ccoc2)C(C#N)=C(N)O3)cc(OC)c1OC (centres undefined)	6.5
CC1CCCCN1C(=O)c1ccc(S(=O)(=O)N2CCCCC2C)cc1 (centres undefined)	-2.8
O=[N+]([O-])c1cc(/C=N/N2CCN(C3c4ccccc4-c4ccccc43)CC2)ccc1Cl	-0.1
N#Cc1c(-c2ccccc2)c(-c2ccccc2)nn(CC(=O)NNC(=O)Nc2ccc(Cl)c(Cl)c2)c1=O	30.1*
O=C(NC(=S)Nc1ccc2[nH]ncc2c1)c1ccccc1	-1.8
Clc1ccc(Cn2cc(/C=N/n3cnnc3)c3ccccc32)cc1	3.5
O=C(Nc1ccc2c(c1)OCO2)C1CCCCN1S(=O)(=O)c1ccccc1 (centres undefined)	4.2
NC(=O)C1CCN(C(=O)CSc2nc3c(c(-c4ccccc4)n2)CCCC3)CC1	-0.3
O=C(Nc1ccccc1-c1ccccc1)c1ccc(NC(=O)c2ccco2)cc1	-2.9
Cc1[nH]n(-c2ccccc2)c(=O)c1C=Nc1cnc2ccccc2c1	-0.3
SMILES	Artemis endo inh
CC(=O)N(/N=C1\Sc2ccccc2C1=O)c1ccc(C)cc1C	10.1
Nc1nc(CSCCO)nc(Nc2ccccc2)n1	-2.7
Cc1ccccc1-c1coc2cc(O)ccc2c1=O	7.7
CCOc1ccc(OCc2ccc(C(=O)OCc3ccccn3)o2)cc1	-2.4
O=C1C2C3C=CC(C3=C(c3ccccc3)c3ccccc3)C2C(=O)N1Cc1ccccc1 (centres undefined)	-0.4
CCN1CCN(c2ncc(C(=O)Nc3ccccc3C(=O)OC)c3ccccc23)CC1	-3.5
C/C(CC(=O)Nc1ccccn1)=N\NC(=O)C(=O)Nc1cccc(Cl)c1C	-0.1
CCOC(=O)c1c(Nc2nc(C)c(C(=O)NC)s2)sc(C)c1C	-1.8
O=C(NNC(=O)c1cc(O)c(O)c(O)c1)NC1CCCCC1	31.5*
CCN1CCCC1CNS(=O)(=O)c1ccc(C(=O)Nc2ccccc2)cc1 (centres undefined)	2.1
CCCC/C(C)=N/NC(=O)C(=O)NCCc1ccccc1	-12.0
Cc1cc2ccccc2c(=O)n1CC(=O)N(C)c1ccc(F)cc1	-2.1
O=C1CC(N(CCc2ccccc2)C(=S)Nc2cc(Cl)ccc2Cl)C(=O)N1c1c(Cl)cccc1Cl (centres undefined)	3.5
COc1cccc(-c2cn3nc4c(nc3n2)CCCC4)c1	35.6*
c1ccc2c(c1)OCC(c1csc3ncnc(N4CCCC4)c13)O2 (centres undefined)	4.5
O=C(NCc1cccnc1)/C(=C/c1ccc(-c2cccc(Cl)c2)o1)S(=O)(=O)c1ccccc1	1.4
Cc1onc(-c2ccccc2Cl)c1C(=O)N1CCN=C1SCc1cccnc1	-5.3
Cc1cc(C(=O)N/N=C/c2cc(Br)ccc2OC(=O)c2ccccc2)n[nH]1	9.6
C=CCSc1nnc2nc3c(nn12)c1cc(C)ccc1n3CC=C	11.9
Cc1cccc(NC(=O)c2sc3nc4c(c(-c5cccs5)c3c2N)CN(C)CC4)c1	40.4*
Cc1cc(-c2nnc3sc(-c4ccc(Cl)cc4Cl)nn23)n[nH]1	6.2
CCn1c(=O)c(C(=O)Nn2c(C)nc3ccccc3c2=O)c(O)c2ccccc21	11.9
C=CCn1c(SCC(=O)Nc2cc(C)on2)nc2sc(CC)cc2c1=O	2.2
CC(=O)NC(c1ccco1)c1ccc2cccnc2c1O (centres undefined)	-3.4
Cc1sc(NC(=O)C2CCCCC2C(=O)O)c(C(N)=O)c1-c1ccccc1 (centres undefined)	2.2
N#Cc1ccccc1Cn1cc(C#N)c2ccccc21	10.4
COc1ccc(S(=O)(=O)Nc2ccc3c(c2)OCCO3)cc1Cl	-1.7

High-throughput results from PubChem BioAssay.
